Experimental findings from the supplement of paper PMC10681739 are described below.

In assay [1] the target is T1, ETS1 (UniProt P14921).
T1 sequence: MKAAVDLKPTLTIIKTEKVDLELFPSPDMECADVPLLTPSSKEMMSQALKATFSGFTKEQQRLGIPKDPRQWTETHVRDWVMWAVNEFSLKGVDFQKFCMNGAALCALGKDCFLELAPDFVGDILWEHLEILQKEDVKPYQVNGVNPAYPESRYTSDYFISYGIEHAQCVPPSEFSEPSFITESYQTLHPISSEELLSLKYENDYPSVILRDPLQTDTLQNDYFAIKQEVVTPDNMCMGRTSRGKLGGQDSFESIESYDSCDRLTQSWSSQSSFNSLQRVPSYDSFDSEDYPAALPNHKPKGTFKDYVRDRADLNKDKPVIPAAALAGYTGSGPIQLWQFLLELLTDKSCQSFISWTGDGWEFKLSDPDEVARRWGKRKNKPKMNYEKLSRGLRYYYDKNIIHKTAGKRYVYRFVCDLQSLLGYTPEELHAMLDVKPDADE
As to the kind of experiment: ETS1 binding intensity (PBM fluorescence), ETS1 alone (arbitrary fluorescence units); higher = stronger binding. Particulars: ETS1 concentration 1 nM; RUNX1 concentration 0 nM.

Assay [2] deals with T1, ETS1. As to the kind of experiment: ETS1 binding intensity (PBM fluorescence) in presence of RUNX1, normalised to ETS1-only experiment (arbitrary fluorescence units); higher = stronger binding. The conditions noted are these: ETS1 concentration 1 nM; RUNX1 concentration 25 nM.

CTGAGGCGCGCCGGAAGGGCTAGCGGTCCCAGCATA: the values for the ETS1 binding intensity with ETS1 [1] and in the assay with ETS1 [2] were 1280 and 1430, respectively.
The matching figures for CTATATCACATCCTTTCTCTGACCGCGCTGACTTCG: 452 and 481.
The matching figures for TAGTCCGCTACAGGAAGGTGGTCATCCTCGGATACC: 1110 and 1170.
Taken in the same sequence, the figures for TGCCCAGTACTTCCTCTTGTGGGGGAGCACAACTTG were 569 and 424.
As to CCGTGTCAGTGAGGATGTGGGCTGCCGGGCTGGGCG, the ETS1 binding intensity with ETS1 [1] stood at 491; in the assay with ETS1 [2], 753.
As to CCGGGAGGGACGGAGGATGTGTGGTTCTGTCTCCTT, the ETS1 binding intensity was 673 with ETS1 [1] and 553 with ETS1 [2].
As for CTACATGTTTCACAGGAAGGTGGTCACCAGGAGGCA, the figures for the ETS1 binding intensity in the assay with ETS1 [1] and with ETS1 [2] were 782 and 821, respectively.
The matching figures for TACCGCTGCTTCCTGCCTGCGCGGTGAGCCTGTGCC: 829 and 802.
For the sequence CGGGGCATGCCGGACGCTGTGGTCCTGAAGGCCTGG, the ETS1 binding intensity with ETS1 [1] worked out at 536; with ETS1 [2], 423.
For CTGTCCACATAAGGAAGTTGGGACCACAAGGTCTTT, the ETS1 binding intensity is 870 with ETS1 [1] and 1350 in the assay with ETS1 [2].
Take TTTTCCGACGGAAGCCTTACTGCCGCAAACGTCACT: the ETS1 binding intensity was 556 with ETS1 [1] and 503 with ETS1 [2].
The matching figures for TCGCTTCCTGCTCCACTTCTCGGCGCCCACATCTCC: 514 and 523.
The matching figures for CCATGAGGAGGGAGGAAATAGTGGTACGAGGGCTGC: 1040 and 1040.
Regarding CGAGCTATTTACTTCCTGCGGGTGCACAGGCTGTGA, the values for the ETS1 binding intensity in the assay with ETS1 [1] and with ETS1 [2] were 654 and 475, respectively.
The matching figures for CCTGTCTGCTTCCGCCCGGCTTCGGCCCACAGTCAA: 511 and 441.
Taken in the same sequence, the figures for CAAGAATGAGAAAGGAAGCTGGCGGTTGGGCAGGTG were 890 and 1260.
The matching figures for CACTCCCCCATTCCGGCTGCAGGTTGAGGTTTGGAA: 517 and 571.
Turning to TGCTCCACTCGGAAGTGGTGCCGCAGCTCTTCGATG, the ETS1 binding intensity in the assay with ETS1 [1] is 697; with ETS1 [2], 800.
Taken in the same sequence, the figures for GAGCAACCAGGAAGAGCTTTGGCTGTGGGCTAAGAT were 511 and 441.
On to CTCTTCCAGGAAGCCTTCCCTGACCACTGCTTGCTC, for which the ETS1 binding intensity with ETS1 [1] was 396; with ETS1 [2] it was 505.
The matching figures for AGCGGGAGGAAGTGCTGCAGTAGCCACAGCAGCCTG: 534 and 737.
Take ATAAAGGATGTACAGTATTTAGAGAACAGTGGTTAA: the ETS1 binding intensity came to 553 in the assay with ETS1 [1] and 485 in the assay with ETS1 [2].
The matching figures for TAAAGCGGAAGGGGCCGGCTCTGCGGCCTGGCCGCT: 553 and 770.
As to CCTGACTCTGGGTTTCCTCCCAGCCACAGACACCTG, the figures for the ETS1 binding intensity in the assay with ETS1 [1] and with ETS1 [2] were 459 and 412, respectively.
The matching figures for GCGCGCTTCCGCCTTCATGCTAGCAACGCCCGCAGT: 566 and 560.
Taken in the same sequence, the figures for TGAAGGGACGGAAGGGACAGAACTTGCGGGAGGCAC were 497 and 416.
Taken in the same sequence, the figures for GGAGTGAGGAGGAAGCGGAGGCGAGACCGCGCTCAA were 464 and 399.
As to TGGGGTGGGGTGGGAAGTGCCAGCGGTCTGGGTGTC, the ETS1 binding intensity in the assay with ETS1 [1] was determined as 537; in the assay with ETS1 [2], 486.
Taken in the same sequence, the figures for CAGCTAGAGGAAGCGCTTCGCCCGCGAACCACAGGG were 375 and 705.
The matching figures for GAGAATGAAGAGGAAATGTGGGGACAGACAGAACTG: 1060 and 1170.
Taken in the same sequence, the figures for AAAACGCGGAAATACGGTGGCTGCGGCCCGCGGGCA were 494 and 573.
Take CCGAAGAGGAAGCTCCACAGGACCTCCGCGGTCAGC: the ETS1 binding intensity was found to be 397 with ETS1 [1] and 1000 with ETS1 [2].
The matching figures for AGAAACGTCAATTTCCTGGCCACAGAATCCACTGCC: 608 and 501.
The matching figures for AAGCAGAGCTCAGGATGTGGTGCCGTGCGAGGGCGG: 697 and 847.
Taken in the same sequence, the figures for CTGTTCTCATCCGCCCGCTCTGAGTCACCCACACCT were 465 and 441.
In the case of TGAATCATCCTGAGTTACCCGTTCTGTAACCGCCCC, the ETS1 binding intensity was found to be 490 with ETS1 [1] and 517 with ETS1 [2].
Taken in the same sequence, the figures for ATGTAAACAAGGATGTGAGTTCTGCGGCCACACTCT were 448 and 763.
The matching figures for TCTGAGAATGCAGGATATGTGTGTGGTCTCTAGTCA: 1240 and 1510.
Regarding GCTTAGGCTCTTTCCTGTGTGGTGAGCACTAACCTC, the values for the ETS1 binding intensity with ETS1 [1] and with ETS1 [2] were 488 and 324, respectively.
The matching figures for TTGCTAGAGGAAGCGCTGCCCCGGCAGCCGCAGCCA: 524 and 596.
Regarding ATAGTCACCGTTCCGGCCCTCCTCCACCGCACTTCT, the ETS1 binding intensity with ETS1 [1] is 445; with ETS1 [2], 578.
The matching figures for CCCTTTTCCTTCCGGCCTGTGCGGCTTATAAGATCT: 736 and 1090.
The matching figures for GCGTTTCCCCCTTGGGGTTATAGCAACCACCTCCTC: 479 and 358.
